# Assay results reported in publication PMC10954555.
# Key:
# [1] = molecular target: Large ribosomal subunit protein uL5 (UniProt P62913); experiment: cross-linking mass spectrometry; other
# Actin, cytoplasmic 2 = Actin, cytoplasmic 2 (UniProt P63261); experiment: other; cross-linking mass spectrometry; other
# [2] = molecular target: Bromodomain-containing protein 3 (UniProt Q15059); experiment: other; cross-linking mass spectrometry; other
# [3] = molecular target: DNA-directed RNA polymerase II subunit RPB3 (UniProt P19387); experiment: other; cross-linking mass spectrometry; other
# [4] = molecular target: DNA-directed RNA polymerase II subunit RPB1 (UniProt P24928); experiment: other; affinity purification or IP with mass spectrometry; other
# [5] = molecular target: High mobility group nucleosome-binding domain-containing protein 3 (UniProt Q15651); experiment: other; cross-linking mass spectrometry; other
# [6] = molecular target: Large ribosomal subunit protein eL34 (UniProt P49207); experiment: other; cross-linking mass spectrometry; other
# [7] = molecular target: Large ribosomal subunit protein eL8 (UniProt P62424); experiment: other; cross-linking mass spectrometry; other
# [8] = molecular target: Large ribosomal subunit protein uL2 (UniProt P62917); experiment: other; cross-linking mass spectrometry; other
# [9] = molecular target: Large ribosomal subunit protein eL6 (UniProt Q02878); experiment: other; cross-linking mass spectrometry; other
# [10] = molecular target: RNA polymerase II-associated factor 1 homolog (UniProt Q8N7H5); experiment: other; cross-linking mass spectrometry; other
# RNA-binding protein 8A = RNA-binding protein 8A (UniProt Q9Y5S9); experiment: other; cross-linking mass spectrometry; other
# [11] = molecular target: Replication factor C subunit 5 (UniProt P40937); experiment: other; cross-linking mass spectrometry; other
# Replication factor C subunit 5, sequence (P40937 whole entry): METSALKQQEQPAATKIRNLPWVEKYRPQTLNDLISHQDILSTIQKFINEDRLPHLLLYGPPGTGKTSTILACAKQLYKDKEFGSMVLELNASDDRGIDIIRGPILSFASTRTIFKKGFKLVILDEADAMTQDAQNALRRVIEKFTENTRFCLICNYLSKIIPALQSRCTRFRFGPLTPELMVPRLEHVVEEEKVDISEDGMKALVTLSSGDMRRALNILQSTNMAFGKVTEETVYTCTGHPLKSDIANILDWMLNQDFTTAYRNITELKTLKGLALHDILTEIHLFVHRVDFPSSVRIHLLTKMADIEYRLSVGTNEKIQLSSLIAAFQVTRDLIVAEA
# [12] = molecular target: Retinoblastoma-binding protein 5 (UniProt Q15291); experiment: other; cross-linking mass spectrometry; other
# Retinoblastoma-binding protein 5, sequence (Q15291 whole entry): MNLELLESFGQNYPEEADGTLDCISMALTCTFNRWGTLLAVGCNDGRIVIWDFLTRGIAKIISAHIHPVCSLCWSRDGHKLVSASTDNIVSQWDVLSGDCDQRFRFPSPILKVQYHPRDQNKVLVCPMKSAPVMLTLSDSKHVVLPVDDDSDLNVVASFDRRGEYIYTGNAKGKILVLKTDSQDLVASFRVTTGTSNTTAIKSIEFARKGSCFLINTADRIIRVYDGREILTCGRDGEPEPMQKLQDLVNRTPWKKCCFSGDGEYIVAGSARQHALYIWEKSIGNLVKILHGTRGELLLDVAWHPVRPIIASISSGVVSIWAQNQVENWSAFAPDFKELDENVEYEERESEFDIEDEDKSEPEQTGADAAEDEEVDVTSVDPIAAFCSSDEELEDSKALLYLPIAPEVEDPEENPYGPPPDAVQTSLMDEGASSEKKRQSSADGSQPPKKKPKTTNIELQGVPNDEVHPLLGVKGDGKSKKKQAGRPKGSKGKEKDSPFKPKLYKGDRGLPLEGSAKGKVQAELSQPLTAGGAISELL
# [13] = molecular target: Small ribosomal subunit protein eS6 (UniProt P62753); experiment: other; cross-linking mass spectrometry; other
# [14] = molecular target: Small ribosomal subunit protein uS14 (UniProt P62273); experiment: other; cross-linking mass spectrometry; other
# [15] = molecular target: Small ribosomal subunit protein uS7 (UniProt P46782); experiment: other; cross-linking mass spectrometry; other
# [16] = molecular target: Ubiquitin-ribosomal protein eS31 fusion protein (UniProt P62979); experiment: other; cross-linking mass spectrometry; other
# [17] = molecular target: DNA-directed RNA polymerase II subunit RPB9 (UniProt P36954); experiment: other; affinity purification or IP with mass spectrometry; other
# [18] = molecular target: DNA-directed RNA polymerase II subunit RPB2 (UniProt P30876); experiment: other; affinity purification or IP with mass spectrometry; cross-linking mass spectrometry; other
# [19] = molecular target: Actin, alpha skeletal muscle (UniProt P68133); experiment: cross-link between two proteins; cross-linking mass spectrometry; other
# Replication factor C subunit 4, P35249, sequence (P35249 whole entry): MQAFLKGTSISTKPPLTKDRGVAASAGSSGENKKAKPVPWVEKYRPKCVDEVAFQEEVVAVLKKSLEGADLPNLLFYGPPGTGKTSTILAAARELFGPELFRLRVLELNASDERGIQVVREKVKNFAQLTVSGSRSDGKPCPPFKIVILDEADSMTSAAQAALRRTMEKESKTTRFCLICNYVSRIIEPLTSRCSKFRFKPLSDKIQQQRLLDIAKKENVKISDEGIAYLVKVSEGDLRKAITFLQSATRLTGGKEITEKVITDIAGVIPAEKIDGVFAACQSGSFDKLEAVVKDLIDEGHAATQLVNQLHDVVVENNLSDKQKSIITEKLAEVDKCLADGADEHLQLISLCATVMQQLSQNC
# Bromodomain-containing protein 3, sequence (Q15059 whole entry): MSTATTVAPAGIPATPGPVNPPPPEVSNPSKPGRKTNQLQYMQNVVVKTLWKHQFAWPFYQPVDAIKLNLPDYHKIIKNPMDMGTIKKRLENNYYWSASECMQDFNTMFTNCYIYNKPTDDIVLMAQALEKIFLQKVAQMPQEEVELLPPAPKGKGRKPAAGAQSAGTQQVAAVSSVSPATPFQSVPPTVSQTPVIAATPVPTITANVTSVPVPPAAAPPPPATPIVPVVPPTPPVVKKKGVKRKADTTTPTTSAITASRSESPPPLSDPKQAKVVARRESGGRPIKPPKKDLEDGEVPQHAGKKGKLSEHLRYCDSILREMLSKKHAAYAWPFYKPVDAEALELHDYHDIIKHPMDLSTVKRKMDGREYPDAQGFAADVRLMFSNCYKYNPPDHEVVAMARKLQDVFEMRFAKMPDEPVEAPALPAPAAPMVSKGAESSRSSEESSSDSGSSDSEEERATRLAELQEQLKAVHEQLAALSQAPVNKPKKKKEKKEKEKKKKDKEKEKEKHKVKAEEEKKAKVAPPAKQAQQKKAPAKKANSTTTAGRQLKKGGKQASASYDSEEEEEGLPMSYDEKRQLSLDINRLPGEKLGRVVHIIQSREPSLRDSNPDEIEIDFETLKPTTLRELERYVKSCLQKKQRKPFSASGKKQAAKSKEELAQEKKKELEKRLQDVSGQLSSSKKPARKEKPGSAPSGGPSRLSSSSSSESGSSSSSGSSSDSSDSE
substance,measurement,setting,value
"Large ribosomal subunit protein uL1, P62906",listed as a hit,[1],yes
"Actin, cytoplasmic 1, P60709",listed as a hit,"Actin, cytoplasmic 2",yes
"Bromodomain-containing protein 4, O60885",listed as a hit,[2],yes
"DNA-directed RNA polymerase II subunit RPB4, O15514",listed as a hit,[3],yes
same,listed as a hit,[4],yes
"Non-histone chromosomal protein HMG-17, P05204",listed as a hit,[5],yes
"Large ribosomal subunit protein uL4, P36578",listed as a hit,[6],yes
same,listed as a hit,[7],yes
same,listed as a hit,[8],yes
"Large ribosomal subunit protein eL32, P62910",listed as a hit,[9],yes
"RNA polymerase-associated protein CTR9 homolog, Q6PD62",listed as a hit,[10],yes
"Parafibromin, Q6P1J9",listed as a hit,[10],yes
"Eukaryotic initiation factor 4A-III, P38919",listed as a hit,RNA-binding protein 8A,yes
"Replication factor C subunit 4, P35249",listed as a hit,[11],yes
"Histone-lysine N-methyltransferase 2A, Q03164",listed as a hit,[12],yes
"Small ribosomal subunit protein uS17, P62280",listed as a hit,[13],yes
"Small ribosomal subunit protein uS10, P60866",listed as a hit,[14],yes
"Small ribosomal subunit protein eS19, P39019",listed as a hit,[15],yes
"Small ribosomal subunit protein eS1, P61247",listed as a hit,[16],yes
"Small ribosomal subunit protein uS7, P46782",listed as a hit,[16],yes
"DNA-directed RNA polymerase II subunit RPB1, P24928",listed as a hit,[17],yes
same,listed as a hit,[18],yes
"Actin, cytoplasmic 2, P63261",listed as a hit,[19],yes
